In the supplement of paper PMC6555819:

Columns and labels:
Experiment in all cases: PBM binding z-score (relative to random genomic background probes); higher = stronger binding; sequences stand for … in GC…GCGATTGACAGCGTAGAATGAAGG
[1] = system: FXR:RXRa (NR concentration 270 nM, RXRa partner concentration 90 nM)
Procedure, shortened: (§1)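 Ligand-free nuclear receptor dimers were applied to custom Agilent 4×180K protein-binding microarrays whose double-stranded probes carried direct-repeat seeds, single-nucleotide variants, half-site ablations and random human genomic background sequences in 34-nt variable regions. Incubation lasted 1 h. Binding z-scores were computed against the random background probes from regression-normalized fluorescence.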

[2] = system: LXRa:RXRa (NR concentration 270 nM, RXRa partner concentration 90 nM)
Procedure, shortened: as §1

[3] = system: LXRa homodimer (NR concentration 270 nM)
Procedure, shortened: as §1

[4] = system: LXRb homodimer (NR concentration 270 nM)
Procedure, shortened: as §1

[5] = system: PPARa:RXRa (NR concentration 270 nM, RXRa partner concentration 90 nM)
Procedure, shortened: as §1

[6] = system: PPARg:RXRa (NR concentration 180 nM, RXRa partner concentration 90 nM)
Procedure, shortened: as §1

[7] = system: PPARg:RXRa 270nM:90nM, anti-RXR (NR concentration 270 nM, RXRa partner concentration 90 nM)
Procedure, shortened: as §1

[8] = system: PPARg:RXRa 30nM:10nM, anti-RXR (NR concentration 30 nM, RXRa partner concentration 10 nM)
Procedure, shortened: as §1

[9] = system: PPARg:RXRa 90nM:30nM, anti-RXR (NR concentration 90 nM, RXRa partner concentration 30 nM)
Procedure, shortened: as §1

Row | Sequence | PBM binding z-score [1] | PBM binding z-score [2] | PBM binding z-score [3] | PBM binding z-score [4] | PBM binding z-score [5] | PBM binding z-score [6] | PBM binding z-score [7] | PBM binding z-score [8] | PBM binding z-score [9]
1 | CCTTACGGGTCACTGACAGCTTATAGCATTTGGA | 5.14 | 3.38 | 0.0209 | -0.0269 | 4.99 | 4.12 | 4.15 | 1.74 | 3.11
2 | CATAGTTGGTCAAGGTCACACACGCTATAGGTAC | 4.26 | 4.07 | 1.83 | 1.1 | 4.12 | 3.78 | 3.92 | 1.88 | 3.28
3 | CCTACTGGGCCATTCAGAGGTCACTGATCATATG | 1.98 | 3.26 | 4.37 | 0.018 | 3.77 | 2.57 | 3.18 | 0.819 | 2.14
4 | CTCGAAAGGTCGTGGTCAGGTGAGTATACCAAAC | 5.9 | 4.27 | 0.0394 | 0.247 | 5.02 | 3.26 | 4.6 | 1.21 | 3.34
5 | CGTCCAAGGTAAATGCTAGGTCAGTGAAAGCATT | 0.57 | 1.38 | 0.935 | -0.419 | 0.673 | -0.228 | -0.117 | -0.486 | -0.493
6 | TAGCCTCGGTCATTCAGGGGCCAGTATAGAAAGC | 1.19 | 1.14 | 0.485 | 0.157 | 0.242 | -0.061 | -0.248 | -0.569 | -0.514
7 | AGAATGAGGTTAGCAAAGATCAGGGAAACGCTTG | 0.688 | 1.07 | -0.0125 | -0.163 | 1.79 | 1.02 | 0.909 | 0.0816 | 0.6
8 | TCTAGTTCGTCACGGAGGTCACACACGACGGGTA | 3.69 | 3.72 | 2.25 | 1.17 | 4.1 | 2.17 | 3.67 | 3.62 | 3.42
9 | ACTCGGAGGACAAAGGTGAGAGCTACGCCAGTGA | 0.567 | 0.58 | -0.14 | -0.434 | 2.81 | 4.53 | 5.16 | 3.49 | 5.42
10 | TCTACTTGGTCACGGAGGTCACACACGACGGGTA | 3.59 | 3.73 | 3.08 | 1.3 | 3.99 | 3.67 | 4.1 | 3.72 | 3.83
11 | CCTAGATGGTCAGGAGGTCACACACCGGATATGA | 3.84 | 3.42 | 2 | 0.565 | 4.14 | 3.01 | 3.58 | 1.24 | 2.41
12 | CCTACTGGGCCGAGGTCATTGATCAGTCAAAGCA | 4.08 | 3.71 | 1.15 | -0.228 | 3.96 | 3.02 | 3.38 | 0.749 | 2.52
13 | ATCGAAAGGTCGTGAGGTGAGTACACAGAAAGGC | 4.79 | 4.23 | 0.197 | 0.501 | 5.02 | 3.98 | 4.57 | 1.74 | 3.26
14 | AGTCGGAGGACAAAGGTCAGAGCTACGCCAGTGA | 3.97 | 4.34 | 1.6 | 0.26 | 5.01 | 7.55 | 7.07 | 5.94 | 7.56
15 | GCTGCTAGGTCAGGTTGGTCAGCTAACGGGTACG | 1.01 | 0.656 | -0.0662 | -0.325 | 1.52 | 0.389 | 0.622 | -0.261 | 0.176
16 | CGTCCAAGGTCAAAGGTCAGCGAAGAGATGACGG | 8.78 | 7.06 | 3.38 | 1.66 | 7.31 | 11 | 8.69 | 8.19 | 9.49
17 | CCTAGTTGGTCAGGAAGTCACACACCGGATATGA | 0.197 | 0.331 | 0.553 | 0.257 | 0.239 | 0.696 | 0.592 | 0.308 | 0.322
18 | CCTACTGGGCCAAGGTCATTGACCAGTCAAAGCA | 3.77 | 4.03 | 1.67 | -0.702 | 4.03 | 4.3 | 4.66 | 2.17 | 4.38
19 | GTACCAAGGTGAATAGGTCGTTGATGAGTAGGCG | 0.835 | 0.771 | -0.075 | -0.364 | 2.08 | 1.61 | 1.8 | 0.486 | 1.17
20 | ATCGAAAGGTCGAGTTGAGTATAGAGAAAGGGAA | 4.54 | 3.84 | 0.29 | 1.04 | 4.32 | 2.44 | 2.9 | 0.961 | 2.07
21 | CCTTACGGGTCACTTACAGGTTATAGCATTTGGA | 4.84 | 4.49 | 0.907 | 0.66 | 4.62 | 3.07 | 3.73 | 1.27 | 2.84
22 | ATATGTAGGTTAGCTGGAGTCATTCAGACTAGGC | 0.00563 | 1.28 | -0.0336 | 0.0591 | 2.34 | 3 | 2.47 | 0.982 | 1.63
23 | ACTCGGAGGACAAAGGTAAGAGCTACGCCAGTGA | -0.107 | -0.113 | -0.383 | -0.762 | 1.12 | 2.52 | 3.87 | 1.74 | 3.83
24 | GATACAGGGTCAAGGCCAGAGTACGCGTATTGAT | 6.67 | 4.16 | 0.173 | -0.282 | 5.44 | 5.85 | 5.43 | 2.04 | 4.11
25 | ATATGTAGGTTATCGGGTCATTCATTTTGCGCAT | 3.17 | 3.12 | 1.9 | 1.4 | 5.09 | 7.3 | 6.11 | 3.77 | 5.76
26 | CCTAGTTGGTCAGGGGGTCACACACCGGATATGA | 4.51 | 4.01 | 1.32 | 7.75 | 5.36 | 5.04 | 5.76 | 2.89 | 4.92
27 | AGAGTGAGGTTACCAAAGATCAGGGAAACGCTTG | 2.09 | 6.39 | 0.104 | 0.461 | 3.01 | 1.54 | 1.63 | 0.448 | 1.15
28 | ATATGTAGGTTAGCGGGGGTCATTCAGACTAGGC | 5.82 | 5.95 | 3.96 | 8.88 | 5.81 | 6.96 | 6.71 | 4.14 | 6.07
